Source: PubChem BioAssay
A number with no mark means an inactive call. Activity calls are given as the source filed them. Cut-off read from the data, not from the text of the source, unless noted: active = inhibition above about 25%; inactive = the rest.

target: Nuclear receptor coactivator 1 (Homo sapiens) (UniProt Q15788); test: SRC1 coactivator transcriptional activity inhibitors, confirmation, cell-based, luminescence, quadruplicate (AID 588820;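 active = mean inhibition above 46.68%, the untreated control wells mean plus 3 SD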;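 note: 0% = DMSO wells and 100% = gossypol 36 µM treated wells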); conditions: HEK293 GAL4-SRC1 luciferase reporter, at 3.6 µM, stronger effect = higher value
Sequence (Q15788 whole entry, looked up, the tested form may be a part): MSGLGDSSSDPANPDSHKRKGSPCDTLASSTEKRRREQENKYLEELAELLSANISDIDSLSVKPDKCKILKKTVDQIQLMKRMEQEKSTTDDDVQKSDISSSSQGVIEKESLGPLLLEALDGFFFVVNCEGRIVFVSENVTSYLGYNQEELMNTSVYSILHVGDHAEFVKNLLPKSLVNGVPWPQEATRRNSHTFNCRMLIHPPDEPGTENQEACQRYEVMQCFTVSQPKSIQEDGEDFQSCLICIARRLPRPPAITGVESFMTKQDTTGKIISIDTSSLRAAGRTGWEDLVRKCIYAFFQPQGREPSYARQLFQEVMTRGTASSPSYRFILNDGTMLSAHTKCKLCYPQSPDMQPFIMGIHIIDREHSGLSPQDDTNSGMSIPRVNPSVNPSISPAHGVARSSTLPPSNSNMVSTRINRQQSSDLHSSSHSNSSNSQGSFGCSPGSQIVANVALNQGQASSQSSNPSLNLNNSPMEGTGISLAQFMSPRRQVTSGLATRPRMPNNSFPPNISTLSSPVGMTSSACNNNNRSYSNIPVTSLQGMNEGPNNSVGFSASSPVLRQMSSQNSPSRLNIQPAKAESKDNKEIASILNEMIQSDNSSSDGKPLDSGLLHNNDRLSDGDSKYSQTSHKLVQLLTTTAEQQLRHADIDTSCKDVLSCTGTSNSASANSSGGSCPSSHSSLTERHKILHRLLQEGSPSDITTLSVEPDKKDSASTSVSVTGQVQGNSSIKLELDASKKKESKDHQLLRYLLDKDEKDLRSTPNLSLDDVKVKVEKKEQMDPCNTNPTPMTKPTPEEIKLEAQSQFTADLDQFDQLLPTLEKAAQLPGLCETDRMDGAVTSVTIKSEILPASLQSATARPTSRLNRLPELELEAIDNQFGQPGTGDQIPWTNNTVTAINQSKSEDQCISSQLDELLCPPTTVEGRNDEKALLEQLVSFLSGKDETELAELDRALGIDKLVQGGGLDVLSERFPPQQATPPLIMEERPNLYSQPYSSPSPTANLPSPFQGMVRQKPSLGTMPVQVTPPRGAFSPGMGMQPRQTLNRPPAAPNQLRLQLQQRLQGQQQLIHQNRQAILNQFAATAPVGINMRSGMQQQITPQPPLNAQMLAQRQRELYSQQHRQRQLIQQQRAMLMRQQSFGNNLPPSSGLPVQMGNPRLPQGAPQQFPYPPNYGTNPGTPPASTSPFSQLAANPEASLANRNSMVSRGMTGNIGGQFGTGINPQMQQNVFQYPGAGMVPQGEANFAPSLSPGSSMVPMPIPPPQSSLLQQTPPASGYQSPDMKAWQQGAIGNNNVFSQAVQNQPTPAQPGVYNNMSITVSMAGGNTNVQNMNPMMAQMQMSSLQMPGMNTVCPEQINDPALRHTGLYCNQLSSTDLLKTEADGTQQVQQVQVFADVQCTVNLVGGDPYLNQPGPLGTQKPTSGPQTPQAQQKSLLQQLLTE

Row | Structure (SMILES) | inhibition
1 | Cc1oc(C(C)(C)C)cc1C(=O)N1CCN(c2ccc(C(F)(F)F)cn2)CC1 | 0.89%
2 | COc1ccccc1C(c1nnnn1Cc1ccco1)N1CCN(c2cccc(C)c2C)CC1 (stereo not given) | 10.7%
3 | CCN(C(=O)CN1C(=O)S/C(=C\c2cccc(Cl)c2)C1=O)C1CCS(=O)(=O)C1 (stereo not given) | 4.59%
4 | COc1ccc(C(=O)Nc2ccc(N3CCCCCC3)cc2)cc1S(=O)(=O)N1CCOCC1 | -2.46%
5 | Cc1ccc(C)c(NC(=O)CCc2ccc(C)o2)c1 | 5.55%
6 | CC(=O)Nc1sc2c(c1-c1nc3ccccc3s1)CCN(C(C)C)C2 | -147%
7 | CC(C)(C)c1ccc(-c2cc(-c3ccccc3O)[nH]n2)cc1 | -42.5%
8 | CCN(C(=O)c1ccc(S(=O)(=O)N2CCC(C)CC2)cc1)C1CCS(=O)(=O)C1 (stereo not given) | -0.29%
9 | Cc1nnc(N2CCN(Cc3ccccc3)CC2)[nH]c1=O | -4.97%
10 | CN(CC(=O)Nc1ccc(Cl)c(C(F)(F)F)c1)C(=O)C1CC(=O)N(c2ccc3c(c2)OCCO3)C1 (stereo not given) | 17.4%
11 | CCOC(=O)C1=C(COC(=O)/C=C/c2ccc(OC)c(OC)c2)NC(=O)NC1C (stereo not given) | -16.4%
12 | CC(=O)c1c(C)n(-c2ccc(C)cc2)c2ccc(O)cc12 | 35%
13 | O=C(Nc1ccccc1)N1CCCN(c2ccc(C(F)(F)F)cn2)CC1 | -0.62%
14 | COc1cc2c3c([nH]c2cc1F)C(=O)NCC3 | 19.2%
15 | O=C(O)c1cc(=O)[nH]c2ccc(S(=O)(=O)Nc3ccc(F)cc3)cc12 | -12.9%
16 | COc1ccc(CCN(C)C(=O)c2cc(S(=O)(=O)N3CCCCC3)ccc2Cl)cc1OC | -9.24%
17 | CCOC(=O)N1CCC(Nc2ncnc3c2cnn3-c2ccc(C)cc2C)CC1 | -5.68%
18 | O=c1c2ccccc2oc2ccc(C#CC3(O)CCCCC3)cc12 | -38.7%
19 | O=C(O)c1ccccc1-c1c2cc(I)c(=O)c(I)c-2oc2c(I)c(O)c(I)cc12 | 18.7%
20 | CCOC1(OCC)OC(c2ccccc2)=C(C#N)C(C=Cc2ccccc2)C1(OCC)OCC (stereo not given) | 0.8%

Row | Structure (SMILES) | inhibition
21 | CS(=O)(=O)c1ccc(C(=O)OCC(=O)NC(=O)Cc2ccccc2)cc1 | -5.88%
22 | CC(=O)/C(=C/c1ccccc1)C(=O)Nc1ccccc1C | 5.97%
23 | O=c1c2ccccc2cnn1Cc1n[nH]c(=S)n1C1CC2CCC1C2 (stereo not given) | 8.04%
24 | COc1ccc(C)cc1S(=O)(=O)N1CCCC(N2CCN(c3ccccc3)CC2)C1 (stereo not given) | 2.59%
25 | O=C(Nc1ccc(Cl)c([N+](=O)[O-])c1)C(Sc1ccccc1)c1ccccc1 (stereo not given) | -8.15%
26 | NC(=O)c1nsc(C(=O)N(c2ccccc2F)C(C(=O)NCc2ccccc2)c2ccc(O)cc2)c1N (stereo not given) | -15.1%
27 | Cc1cccc(C)c1NC(=O)CNC(=O)Cc1c[nH]c2ccccc12 | -0.57%
28 | COc1ccc(-c2nc(-c3ccc(NC(=O)c4ccncc4)cc3)no2)cc1OC | -3.19%
29 | CC(=O)Nc1ccc(NC(=O)C(C)OC(=O)CCSc2ccccc2Cl)cc1 (stereo not given) | -6.34%
30 | Cc1cc(C)cc(NS(=O)(=O)c2ccc3[nH]c(=O)ccc3c2)c1 | -17.7%
31 | COc1ccc(C(=O)Oc2ccc(/C=N/NC(=O)c3ccccc3OC)cc2[N+](=O)[O-])cc1 | -11.5%
32 | Cc1nn(-c2ccccc2)c(N2CCCC2)c1/C=N/NC(=S)Nc1ccc(F)cc1 | 3.12%
33 | CC1CC(C)CN(c2ncc3c(n2)CC(c2ccc(Cl)cc2)CC3=O)C1 (stereo not given) | -7.75%
34 | Cc1cc2[nH]c(=O)c(=O)[nH]c2cc1S(=O)(=O)NC1CCC(C)CC1 (stereo not given) | -3.97%
35 | CC(=O)c1c(C)[nH]c(C(=O)COc2ccc3ccc(=O)oc3c2)c1C | -13.5%
36 | O=C(CSc1n[nH]c(-c2cccnc2)n1)Nc1ccc([N+](=O)[O-])cc1 | -26.9%
37 | Brc1ccc2ncnc(NCc3ccco3)c2c1 | 32.1%
38 | Cc1ccc(S(=O)(=O)c2nc(-c3ccccc3Cl)oc2NCCCN2CCOCC2)cc1 | -13.7%
39 | CCC1CCCCN1C(=O)CSc1nc(N)cc(=O)[nH]1 (stereo not given) | -15.7%
40 | CCCc1cc(C(=O)N(C)CC(=O)Nc2ccc(OCC)c(OCC)c2)sc1C | 20.5%

test system: not listed separately; test: VP16 transactivation inhibitors, counter-screen for SRC1 inhibitor project, cell-based, luminescence, high throughput (AID 588824); conditions: cell-based VP16 transactivation luciferase luminescence; at 3.6 µM; stronger effect = higher value

Row | Structure (SMILES) | inhibition
41 | Cc1oc(C(C)(C)C)cc1C(=O)N1CCN(c2ccc(C(F)(F)F)cn2)CC1 | 15.2%
42 | COc1ccccc1C(c1nnnn1Cc1ccco1)N1CCN(c2cccc(C)c2C)CC1 (stereo not given) | 5.76%
43 | CCN(C(=O)CN1C(=O)S/C(=C\c2cccc(Cl)c2)C1=O)C1CCS(=O)(=O)C1 (stereo not given) | 4.57%
44 | COc1ccc(C(=O)Nc2ccc(N3CCCCCC3)cc2)cc1S(=O)(=O)N1CCOCC1 | 18.2%
45 | Cc1ccc(C)c(NC(=O)CCc2ccc(C)o2)c1 | -2.65%
46 | CC(=O)Nc1sc2c(c1-c1nc3ccccc3s1)CCN(C(C)C)C2 | 59.3% (active)
47 | CC(C)(C)c1ccc(-c2cc(-c3ccccc3O)[nH]n2)cc1 | -28.4%
48 | CCN(C(=O)c1ccc(S(=O)(=O)N2CCC(C)CC2)cc1)C1CCS(=O)(=O)C1 (stereo not given) | 2.08%
49 | Cc1nnc(N2CCN(Cc3ccccc3)CC2)[nH]c1=O | -7.63%
50 | CN(CC(=O)Nc1ccc(Cl)c(C(F)(F)F)c1)C(=O)C1CC(=O)N(c2ccc3c(c2)OCCO3)C1 (stereo not given) | 14%
51 | CCOC(=O)C1=C(COC(=O)/C=C/c2ccc(OC)c(OC)c2)NC(=O)NC1C (stereo not given) | -2.04%
52 | CC(=O)c1c(C)n(-c2ccc(C)cc2)c2ccc(O)cc12 | 19.8%
53 | O=C(Nc1ccccc1)N1CCCN(c2ccc(C(F)(F)F)cn2)CC1 | -2.54%
54 | COc1cc2c3c([nH]c2cc1F)C(=O)NCC3 | 14.9%
55 | O=C(O)c1cc(=O)[nH]c2ccc(S(=O)(=O)Nc3ccc(F)cc3)cc12 | 7.7%
56 | COc1ccc(CCN(C)C(=O)c2cc(S(=O)(=O)N3CCCCC3)ccc2Cl)cc1OC | 8.04%
57 | CCOC(=O)N1CCC(Nc2ncnc3c2cnn3-c2ccc(C)cc2C)CC1 | 29% (active)
58 | O=c1c2ccccc2oc2ccc(C#CC3(O)CCCCC3)cc12 | -23.9%
59 | O=C(O)c1ccccc1-c1c2cc(I)c(=O)c(I)c-2oc2c(I)c(O)c(I)cc12 | 15.7%
60 | CCOC1(OCC)OC(c2ccccc2)=C(C#N)C(C=Cc2ccccc2)C1(OCC)OCC (stereo not given) | 4.67%

Row | Structure (SMILES) | inhibition
61 | CS(=O)(=O)c1ccc(C(=O)OCC(=O)NC(=O)Cc2ccccc2)cc1 | -3.13%
62 | CC(=O)/C(=C/c1ccccc1)C(=O)Nc1ccccc1C | 23.8%
63 | O=c1c2ccccc2cnn1Cc1n[nH]c(=S)n1C1CC2CCC1C2 (stereo not given) | -8.54%
64 | COc1ccc(C)cc1S(=O)(=O)N1CCCC(N2CCN(c3ccccc3)CC2)C1 (stereo not given) | 6.89%
65 | O=C(Nc1ccc(Cl)c([N+](=O)[O-])c1)C(Sc1ccccc1)c1ccccc1 (stereo not given) | 5.98%
66 | NC(=O)c1nsc(C(=O)N(c2ccccc2F)C(C(=O)NCc2ccccc2)c2ccc(O)cc2)c1N (stereo not given) | 2.13%
67 | Cc1cccc(C)c1NC(=O)CNC(=O)Cc1c[nH]c2ccccc12 | -1.35%
68 | COc1ccc(-c2nc(-c3ccc(NC(=O)c4ccncc4)cc3)no2)cc1OC | 41.4% (active)
69 | CC(=O)Nc1ccc(NC(=O)C(C)OC(=O)CCSc2ccccc2Cl)cc1 (stereo not given) | 4.67%
70 | Cc1cc(C)cc(NS(=O)(=O)c2ccc3[nH]c(=O)ccc3c2)c1 | -3.07%
71 | COc1ccc(C(=O)Oc2ccc(/C=N/NC(=O)c3ccccc3OC)cc2[N+](=O)[O-])cc1 | -0.66%
72 | Cc1nn(-c2ccccc2)c(N2CCCC2)c1/C=N/NC(=S)Nc1ccc(F)cc1 | 0.35%
73 | CC1CC(C)CN(c2ncc3c(n2)CC(c2ccc(Cl)cc2)CC3=O)C1 (stereo not given) | 3.59%
74 | Cc1cc2[nH]c(=O)c(=O)[nH]c2cc1S(=O)(=O)NC1CCC(C)CC1 (stereo not given) | -2.19%
75 | CC(=O)c1c(C)[nH]c(C(=O)COc2ccc3ccc(=O)oc3c2)c1C | 4.04%
76 | O=C(CSc1n[nH]c(-c2cccnc2)n1)Nc1ccc([N+](=O)[O-])cc1 | -8.24%
77 | Brc1ccc2ncnc(NCc3ccco3)c2c1 | 31.2% (active)
78 | Cc1ccc(S(=O)(=O)c2nc(-c3ccccc3Cl)oc2NCCCN2CCOCC2)cc1 | -5.68%
79 | CCC1CCCCN1C(=O)CSc1nc(N)cc(=O)[nH]1 (stereo not given) | -3.43%
80 | CCCc1cc(C(=O)N(C)CC(=O)Nc2ccc(OCC)c(OCC)c2)sc1C | 17.3%
